Drawing on ChEMBL document CHEMBL3433997, “St. Jude Leishmania screening dataset” (2016), this text covers inhibition for 36 compounds.

Broadly, the inhibition is the change of the read-out against control, counted positive when it falls.

The structures appear in SMILES notation.

Format in all cases: functional
For test [1], the target named is Solute carrier family 2, facilitated glucose transporter member 1 (Homo sapiens) (UniProt P11166). Put plainly: ST_JUDE_LEISH: Cytotoxicity at 2uM final concentration against transgenic Leishmania Mexicana promastigotes LmGLUT1 that are glucose transport deficient and complemented with the human glucose transporter GLUT1. Activity is measured by DNA content using SYBR green in vitro.

Test [2] addresses Hexose transporter 1 (Plasmodium falciparum) (UniProt O97467). Description: ST_JUDE_LEISH: Cytotoxicity at 2uM final concentration against transgenic Leishmania Mexicana promastigotes LmPfHT that are glucose transport deficient and complemented with the Plasmodium falciparum hexose transporter. Activity is measured by DNA content using SYBR green in vitro.
In test [3] the target is Glucose transporter (Leishmania mexicana) (UniProt O61059). Put plainly: ST_JUDE_LEISH: Cytotoxicity at 2uM final concentration against transgenic Leishmania Mexicana promastigotes LmGT2 that are glucose transport deficient and complemented with the L. Mexicana glucose transporter 2. Activity is measured by DNA content using SYBR green in vitro.

Solute carrier family 2, facilitated glucose transporter member 1 (Homo sapiens), sequence (P11166 whole entry): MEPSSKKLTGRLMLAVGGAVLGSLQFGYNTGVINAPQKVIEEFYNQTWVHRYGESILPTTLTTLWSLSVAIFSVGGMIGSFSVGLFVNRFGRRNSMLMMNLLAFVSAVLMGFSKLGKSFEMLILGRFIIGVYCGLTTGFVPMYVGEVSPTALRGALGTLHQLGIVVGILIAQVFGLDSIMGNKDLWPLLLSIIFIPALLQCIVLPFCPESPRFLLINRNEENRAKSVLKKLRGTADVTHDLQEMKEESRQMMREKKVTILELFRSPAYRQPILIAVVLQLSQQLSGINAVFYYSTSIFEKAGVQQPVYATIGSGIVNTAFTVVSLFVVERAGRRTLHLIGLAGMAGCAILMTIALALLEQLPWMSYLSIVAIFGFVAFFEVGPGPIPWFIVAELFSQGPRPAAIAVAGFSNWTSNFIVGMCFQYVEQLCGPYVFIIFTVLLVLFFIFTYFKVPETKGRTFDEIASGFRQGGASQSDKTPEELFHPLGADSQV

`COc1ccc(N2CCN(CCCOc3ccc(NC(=O)c4cc(Cl)cc(Cl)c4)cc3)CC2)c(OC)c1`: the inhibition was found to be 6.5% in test [1], 5.97% in test [2] and 6.22% in test [3].
The like results for `O=C(Nc1cccc(F)c1)NC1CCN(CCCCCNC(=O)C2CC2c2ccc(Cl)c(Cl)c2)CC1` (stereo not drawn) were, in that order, 0.44%, -0.11% and -1.31%.
The like results for `CCC(=O)N(c1ccccc1)C1CCN(CCCC(NC(=O)c2cc(C(F)(F)F)cc(C(F)(F)F)c2)c2ccc(Cl)c(Cl)c2)CC1` (stereo not drawn) were, in that order, 8.75%, 5.36% and 6.09%.
For `CCOC(=O)c1c(C)n(-c2ccccc2)c2ccc(O)cc12`, the inhibition in test [1] was -0.44%; in test [2] it was 2.67%; in test [3] it was 0.95%.
Take `Cn1cnc2c(SCc3ccc(OCc4ccccc4)cc3)ncnc21`: the values for the inhibition in test [1], in test [2] and in test [3] were 2.71%, 4.19% and 6.37%, respectively.
Take `COCc1cccc(-c2cc(-c3ccc(S(C)(=O)=O)cc3)cnc2N)c1`: the values for the inhibition in test [1], in test [2] and in test [3] were -0.03%, -0.46% and -5.63%, respectively.
The like results for `Cc1ccc(N2CCc3c(-c4cc5cccnc5nc4C)cc(C)nc32)c(Cl)c1` were, in that order, 4.06%, 6.18% and 3.42%.
The like results for `CCC(C)CN1CCCN(c2ccc(NC(=O)c3cccs3)cc2)CC1` (stereo not drawn) were, in that order, 1.62%, -0.95% and 5.89%.
The like results for `O=S(=O)(c1cccc2cccnc12)N1CCN(C2CCCCC2)CC1` were, in that order, 8.16%, 8.51% and 7.83%.
Regarding `CCCc1c(Cl)cc(CNCCCNc2nc3ccncc3[nH]2)cc1Cl`, the inhibition in test [1] is 1.35%; in test [2], 3.89%; in test [3], 1.39%.
With `c1ccc(Nc2nc(-c3ccccn3)cs2)nc1`, the inhibition in test [1] was -0.62%; in test [2], 0.38%; in test [3] it was -2.43%.
As to `CC1(C)N=C(N)N=C(N)N1O`, the inhibition was -0.13% in test [1], 1.38% in test [2] and 0.94% in test [3].
With `Nc1nnc(-c2ccc(Cl)c(Br)c2)c(N)n1`, the inhibition in test [1] was -0.74%; in test [2], 1.8%; in test [3] it was 4.94%.
Taken in the same sequence, the figures for `COc1ccc(CCN(C)CCCOc2ccc(NC(=O)c3cccc4c(=O)c5ccccc5[nH]c34)cc2)cc1OC` were 5.62%, 2.58% and 1.73%.
Turning to `Cc1ccc(C(NC(=O)Cc2ccccc2)c2ccc3cccnc3c2O)cc1` (stereo not drawn), the figures for the inhibition in test [1], in test [2] and in test [3] were 8.52%, 22.8% and 0.77%, respectively.
For the compound `O=C(Nc1ccc(Oc2ccccc2)cc1)N[C@H]1CCN(Cc2ccc(OCCCN3CCCCC3)cc2)C1`, the inhibition was -2.21% in test [1], -1.17% in test [2] and -3.91% in test [3].
The like results for `O=C1Nc2cccc3c2C1(CCCCCN1CCC(c2c[nH]c4ccncc24)CC1)CCC3` (stereo not drawn) were, in that order, 1%, 2.45% and -0.95%.
Taken in the same sequence, the figures for `Cc1cc(-c2ccc3c(c2)CCN(CCC2CCC(NC(=O)/C=C/c4cccc(F)c4)CC2)CC3)on1` (stereo not drawn) were 2.32%, 0.47% and 3.42%.
With `Nc1nc(N)c2c(ccc3ccccc32)n1`, the results for the inhibition in test [1], in test [2] and in test [3] were 14.7%, 28.9% and 19%, respectively.
On to `COc1cc(SC)ccc1C(=O)N1CC(C)CC(C)C1` (stereo not drawn), for which the results for the inhibition in test [1], in test [2] and in test [3] were 11.1%, 11.1% and 9.2%, respectively.
With `O=c1cc(NCCCNC2CCCc3c2ccc2ccccc32)[nH]c2ccccc12` (stereo not drawn), the inhibition in test [1] was 4.07%; in test [2] it was 4.85%; in test [3] it was 2.74%.
As to `CCC[C@@H]([C@@H](CC1CCC(C)CC1)C(=O)N[C@@H](CCCCNC(=O)c1ccccn1)C(=O)Nc1nccs1)N(O)C=O` (stereo partly drawn), the figures for the inhibition in test [1], in test [2] and in test [3] were 2.27%, 4.29% and 1.8%, respectively.
Regarding `O=C(Nc1ccc2c(c1)CCC2)c1nc(N2CCN(c3ccncc3)CC2)ccc1Cl`, the inhibition came to 1.84% in test [1], 1.86% in test [2] and 1.75% in test [3].
Taken in the same sequence, the figures for `CCCCn1c(Sc2ccc(C#N)c([N+](=O)[O-])c2)nnc1-c1ccc(OC)cc1` were 3.24%, 2.64% and 0.78%.
Taken in the same sequence, the figures for `O=c1cc(NCCCNCc2cc(Br)ccc2F)[nH]c2ccccc12` were -1.01%, -0.63% and -6.76%.
`O=C(Nc1nc2cc(S(=O)(=O)NCCc3cccc(F)c3)ccc2n1CCCn1ccnc1)c1ccc(Cl)cc1`: the figures for the inhibition in test [1], in test [2] and in test [3] were 1.22%, 0.32% and 4.97%, respectively.
Taken in the same sequence, the figures for `CCOC(=O)c1c[nH]c2c(sc3cc(OC)ccc32)c1=O` were -0.83%, -0.51% and -0.47%.
Regarding `CCCC(N)C(=O)NC1CCN(c2c(F)c(N)c3c(=O)c(C(=O)O)cn4c3c2Oc2ccccc2-4)C1` (stereo not drawn), the results for the inhibition in test [1], in test [2] and in test [3] were 82.5%, 82.6% and 76.2%, respectively.
On to `CCNc1cc(C(=O)NC(Cc2ccccc2)C(O)CNC2CCSCC2)cc(N2CCCC2=O)c1` (stereo not drawn), for which the inhibition in test [1] stood at 3.69%; in test [2], 3.13%; in test [3], 4%.
Taken in the same sequence, the figures for `Cc1nc2nc(N)nc(N)c2c(C)c1Cc1ccc(C(F)(F)F)cc1` were 32.9%, 38.8% and 28.9%.
The like results for `COc1c(C2CCN(CCCCNC(=O)c3ccc(-c4ccc(C#N)cc4)c(O)c3)CC2)ccc2c1CCCC2` were, in that order, -0.29%, -0.43% and 0.55%.
The like results for `CCNc1cc(C(=O)N[C@@H](Cc2ccccc2)[C@H](O)CNC(C)CC(C)C)c(F)c(N2CCCCS2(=O)=O)c1` (stereo partly drawn) were, in that order, 2.89%, 3.43% and 2.55%.
Turning to `c1ccc(CNCc2ccc(-c3ccc(-c4nc5ccccc5[nH]4)cc3)cc2)cc1`, the inhibition was determined as 20.4% in test [1], 12.9% in test [2] and 10% in test [3].
In the case of `COc1ccc(C2CC(=O)C3=C(C2)NC(C)=C(C(=O)OC2CCCC2)C3c2ccc(O)cc2)cc1OC` (stereo not drawn), the results for the inhibition in test [1], in test [2] and in test [3] were -0.48%, 0.53% and 0.39%, respectively.
`CN(C)CC(=O)N(Cc1ccc(Cl)c(Cl)c1)Cc1csc(-c2ccc(CNCc3ccccc3)cc2)n1`: the inhibition amounted to 3.28% in test [1], 0.77% in test [2] and 0.35% in test [3].
The like results for `C[C@@]12C[C@@H](Nc3nc(NCCc4ccc(O)cc4)nc(N4CCNCC4)n3)C[C@@H](C1)c1cccc(Cl)c1O2` were, in that order, -1.38%, -1.84% and 2.14%.
